{
  "source": "ChEMBL document CHEMBL4513216",
  "about": "“Probing the Open Global Health Chemical Diversity Library for Multistage-Active Starting Points for Next-Generation Antimalarials” (ACS Infect Dis, 2020)",
  "note": "Among all 65,000 compounds or so, about 2,100 (3.2%) showed an effect of 50% or more. The median lay at about -52%. The full list was thinned out, with strong results kept by preference.",
  "data": [
    {"tested_on": "Plasmodium falciparum", "assay": "Screen against P. falciparum Asexual Blood Stage (ABS), at 5uM", "assay_type": "functional, Dd2", "conditions": "tested at 5 uM", "units": {"INHIBITION": "%"}, "values": [
      {"smiles": "O=S(=O)(NC1CCC12CCN(CC1CC1)CC2)c1ccccc1", "note": "(stereo not drawn)", "INHIBITION": 71.2},
      {"smiles": "Clc1ccccc1CNC(Cn1cncn1)c1ccccc1", "note": "(stereo not drawn)", "INHIBITION": -8.41},
      {"smiles": "Cc1ccc(S(=O)(=O)N2C[C@@H]3CCN[C@@H]3C2)cc1", "INHIBITION": 4.39},
      {"smiles": "c1cnc(N2CC3(CCN(Cc4ccncc4)C3)C2)nc1", "INHIBITION": -104},
      {"smiles": "Cc1cc(CN2C[C@H]3CCC[C@@]3(COCc3csc(C)n3)C2)no1", "INHIBITION": 14.2},
      {"smiles": "Cc1ccc(CN2CCC3(CC2)C(=O)N(C)c2ccccc23)s1", "INHIBITION": 3.77},
      {"smiles": "O=S(=O)(NCCN1CC=CC1)c1ccc(Cl)cc1", "INHIBITION": 76.2},
      {"smiles": "O=C(NCc1cnn2cccnc12)C1CC2(CCNCC2)CN1", "note": "(stereo not drawn)", "INHIBITION": -20.8},
      {"smiles": "CCn1cc(CN2CCCCC2CCn2ccnc2C)cc1C#N", "note": "(stereo not drawn)", "INHIBITION": 78.2},
      {"smiles": "CC(C)N1CCN(C)C2(CCN(C(=O)c3ccnnc3)CC2)C1=O", "INHIBITION": -37.3},
      {"smiles": "Cc1nc(C)c(C)c(N2CCC3(CCN(C)C3)C2)n1", "note": "(stereo not drawn)", "INHIBITION": 19.5},
      {"smiles": "N#CC1CCCN(c2nc(-c3ccccc3)nc3c2CCNCC3)C1", "note": "(stereo not drawn)", "INHIBITION": 79.9},
      {"smiles": "Clc1ccccc1C1(c2ccnc(CC3CC3)n2)CCNCC1", "INHIBITION": 87.8},
      {"smiles": "c1cnn(CC2CCN(c3nc(C4CC4)nc4c3CCNCC4)CC2)c1", "INHIBITION": 91},
      {"smiles": "c1cncc(CN2CCC3(CCCN(c4nncs4)C3)C2)c1", "note": "(stereo not drawn)", "INHIBITION": -82.9},
      {"smiles": "CCNC(=O)[C@H]1CN(Cc2ccccc2)C[C@@H]1C(=O)c1ccccc1", "INHIBITION": -76.3},
      {"smiles": "COCCN1CC=C(c2cccc(OC)c2)CC1", "INHIBITION": 13.9},
      {"smiles": "C[C@@H]1CN(C2CCN(c3ccccc3F)CC2)CC[C@]1(C)O", "INHIBITION": 87.7},
      {"smiles": "COCCN1C[C@@H]2[C@@H](OC)CCN(Cc3cccc(C)n3)[C@@H]2C1", "INHIBITION": -1.19},
      {"smiles": "CCCc1nc(N2CCCC3(CCNC3)C2)c2cnn(C)c2n1", "note": "(stereo not drawn)", "INHIBITION": -53.5},
      {"smiles": "Cc1ccc2c(CC(=O)N3C[C@@H](O)[C@H](N(C)C)C3)coc2c1", "INHIBITION": 9.22},
      {"smiles": "O=C1CO[C@H]2CN(C3CCOCC3)C[C@H]2N1Cc1ccncc1", "INHIBITION": -53.2},
      {"smiles": "O=C(c1cc(-n2cccc2)ccc1Cl)N1CCC2(CC1)OCCO2", "INHIBITION": -6.62},
      {"smiles": "Cc1cc(CN(C)C(=O)CN2CCCC2=O)no1", "INHIBITION": -32.3},
      {"smiles": "O=C(Cc1ccsc1)N1C[C@@H]2OCCN(CC3CCCO3)[C@@H]2C1", "note": "(stereo partly drawn)", "INHIBITION": -85.3},
      {"smiles": "N#Cc1cccc(OC23CCCN(CC2)C3)c1", "note": "(stereo not drawn)", "INHIBITION": -31.3},
      {"smiles": "COc1ccccc1CN(C)C(=O)CN1CC(n2nc(C)cc2C)C1", "INHIBITION": 78.2},
      {"smiles": "CC(NCC1CCN(CCO)CC1)c1ccc(Cl)cc1", "note": "(stereo not drawn)", "INHIBITION": 93.9},
      {"smiles": "CC(O)CN1CCC(CNCc2ccc(OC(F)(F)F)cc2)CC1", "note": "(stereo not drawn)", "INHIBITION": 86.9},
      {"smiles": "COC[C@H]1CCC[C@]12CN(Cc1cccc(C)n1)CCO2", "INHIBITION": -25.5},
      {"smiles": "Cc1ccc(N2CCO[C@H]3CN(Cc4cccnc4)C[C@H]32)nn1", "INHIBITION": -18.3},
      {"smiles": "CC(NC(=O)CN1CCCC1=O)c1ccc(Cl)s1", "note": "(stereo not drawn)", "INHIBITION": -3.71},
      {"smiles": "COc1c(CNCCc2c[nH]c3ccccc23)c(C)nn1C", "INHIBITION": -60.7},
      {"smiles": "CCC(C)N1CCc2nc(N3CCCC3)nc(NC(C)C)c2C1", "note": "(stereo not drawn)", "INHIBITION": 78},
      {"smiles": "CCCOc1ccc(C2SCC(=O)Nc3c2c(=O)[nH]n3C(C)C)cc1", "note": "(stereo not drawn)", "INHIBITION": -95},
      {"smiles": "CC[C@H](C)[C@@H](CO)NC(C)Cc1ccc(Cl)cc1", "note": "(stereo partly drawn)", "INHIBITION": 18.9},
      {"smiles": "Cc1nc(-c2cc(Cl)c3c(c2)CC(CN)O3)c[nH]1", "note": "(stereo not drawn)", "INHIBITION": 83.7},
      {"smiles": "CN(C)CCOCc1cncc2c1CCN(C1CCOC1)C2", "note": "(stereo not drawn)", "INHIBITION": -63.4},
      {"smiles": "CNCc1cn(C[C@H]2C[C@@H]3CCN2C[C@@H]3C(=O)NC2CCCCC2)nn1", "INHIBITION": -152},
      {"smiles": "O=C(N[C@H]1COC[C@@H]1N1CCCC1)c1csc(Cc2ccccc2)n1", "INHIBITION": -21.2},
      {"smiles": "CC(C)=CCN1CCC2(CC1)c1ccccc1[C@@H](N1CCSCC1)[C@@H]2O", "INHIBITION": 78.5},
      {"smiles": "CC(Cn1cccn1)NCCS(=O)(=O)c1ccccc1", "note": "(stereo not drawn)", "INHIBITION": -87.3},
      {"smiles": "Cc1cccnc1[C@H](C)Nc1nc(-c2cccnc2)nc2c1CNC2", "INHIBITION": 78},
      {"smiles": "Fc1cnccc1CN1CCC2(CCNCC2)C1", "INHIBITION": -66.9},
      {"smiles": "CCc1nccn1CCNC1CCN(c2nc3ccc(Cl)cc3s2)CC1", "INHIBITION": 85.7},
      {"smiles": "Cc1ccc(C(=O)N2C[C@H]3CNC[C@H]3C2)cn1", "INHIBITION": -104},
      {"smiles": "c1ccc(-c2cc(CN3C[C@H]4CC[C@@H](C3)N(CC3CCC3)C4)on2)cc1", "INHIBITION": 88.4},
      {"smiles": "COCCn1c(C(=O)NC(C(N)=O)C(C)C)cc2ccccc21", "note": "(stereo not drawn)", "INHIBITION": -92},
      {"smiles": "COCCN1CCN(Cc2ccncc2)c2ncccc2C1", "INHIBITION": 6.88},
      {"smiles": "O=C1[C@H]2CN(Cc3ccoc3)C[C@H]2CN1Cc1ccncc1", "INHIBITION": -110},
      {"smiles": "Cc1cccc(CNC2CC3(CCN(CCO)CC3)c3ccccc32)n1", "note": "(stereo not drawn)", "INHIBITION": 78.6},
      {"smiles": "COc1cc(CNC(C)Cn2cccn2)cc(Cl)c1OC", "note": "(stereo not drawn)", "INHIBITION": -35.2},
      {"smiles": "CSCc1cc(F)ccc1CNCc1cccc(O)c1", "INHIBITION": 72.6}
    ]}
  ]
}
